For 97 compounds, inhibition results are on record in PubChem BioAssay AID2599 (Sanford-Burnham Center for Chemical Genomics, 2010).

The structures appear in SMILES notation. About 5,800 (1.8%) of roughly 330,000 compounds were called active. The entries come from a sample that favours actives as a whole. Unmarked numbers belong to inactive results.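 The calls were made as follows: active = inhibition above about 50% at the single tested dose (limit read from the data); inactive = the rest.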

Chain of Sentrin-specific protease 6 (Homo sapiens) (Q9GZR1 628-1112 limits assumed): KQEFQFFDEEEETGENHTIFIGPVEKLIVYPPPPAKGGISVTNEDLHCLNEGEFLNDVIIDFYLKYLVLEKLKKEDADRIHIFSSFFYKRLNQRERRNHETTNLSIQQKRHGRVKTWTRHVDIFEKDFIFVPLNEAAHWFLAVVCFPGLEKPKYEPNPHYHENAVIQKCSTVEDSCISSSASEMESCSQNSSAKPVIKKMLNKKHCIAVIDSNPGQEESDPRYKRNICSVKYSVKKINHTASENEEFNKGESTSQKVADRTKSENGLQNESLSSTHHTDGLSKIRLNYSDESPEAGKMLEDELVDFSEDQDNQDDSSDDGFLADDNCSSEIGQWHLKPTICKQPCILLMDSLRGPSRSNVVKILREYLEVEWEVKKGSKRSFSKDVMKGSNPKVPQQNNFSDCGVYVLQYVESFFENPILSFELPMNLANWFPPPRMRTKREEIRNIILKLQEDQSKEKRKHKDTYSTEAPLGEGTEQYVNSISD

The assay addresses Sentrin-specific protease 6 (Homo sapiens) (UniProt Q9GZR1). Kind of assay: inhibition of human SENP6 catalytic domain – biochemical, luminescence, uHTS, primary screen (AID 2599).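 Also: plate controls were DMSO wells with enzyme for no effect and DMSO wells lacking enzyme for full effect.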 Conditions: Recombinant SENP6 catalytic domain, aminoluciferin luminescence; at 10 µM; active compounds read high.
On to `CCCn1c(CCNc2nc(-c3ccc(OC)cc3)cs2)nc2ccccc21`, for which the inhibition was 1.04%.
For the compound `O=C(O)c1c(NC(=O)N2CCCC2)sc2c1CCCC2`, the inhibition is 9.21%.
Turning to `COc1cc(/C=N/Nc2nc3ccccc3s2)ccc1O`, the inhibition is 85.4% (active).
The result for `Cc1cccc(NS(=O)(=O)c2ccc(C(=O)NCC(C)(C)N3CCOCC3)cc2)c1C` reads 4.82%.
The value for `CC(=O)Nc1cccc(C(=O)OCC(=O)c2ccc3c(c2)OCO3)c1` was 83.6% (active); that for `CN1C(=O)c2cccc3c(N)ccc(c23)C1=O` was -16.2%; that for `CN(C(=O)c1cccc(NC(=O)C2CCN(C(=O)OC(C)(C)C)CC2)c1)C1CCC1` was -7.07%.
The result for `CCCN1Cc2cccc(C(=O)NCc3ccccc3)c2C1=O` reads 10.8%.
`C/C(=C\C(=O)c1cccnc1)Nc1ccc(C)c(C)c1`: the inhibition is 6.26%.
As for `Cc1cc(C(=O)Nc2nnc(C3CC3)s2)c(C)s1`, the inhibition was 76.1% (active).
For the compound `CCCN1CC=C2C(C#N)=C(N)C(C#N)(C#N)C(c3cc(OC)ccc3OC)C2C1` (configuration not stated), the inhibition is 0.193%.
Take `Cc1cnc(NC(=O)c2ccccn2)s1`: the inhibition was 88.5% (active).
Turning to `N#Cc1cc([N+](=O)[O-])ccc1Oc1cccc(/C=N/NC(=O)c2ccc(Cl)cc2)c1`, the inhibition was -30.8%.
The value for `Cc1c(Cl)cccc1NC(=O)Nc1ccc(C(=O)N2CCCC2)cc1` was 61.5% (active); that for `OCCC#Cc1ccc(CN2CCN(Cc3ccsc3)C(CCO)C2)cc1` (configuration not stated) was -21.1%.
Consider `Cc1ccc(-c2cn(S(=O)(=O)c3cccc([N+](=O)[O-])c3)nc2N)cc1`, for which the inhibition was -7.28%.
The value for `COC(=O)c1scc(C)c1NC(=O)CSc1ccc(Cl)cc1` was -3.94%; that for `Cc1cc(N=Nc2ccc3ccccc3c2)ccc1O` was 98% (active).
The result for `O=C(Cc1ccc(S(=O)(=O)N2CCCC2)s1)NC1CCCCCC1` reads -13.1%; that for `Cc1ccccc1Nc1nc(-c2cccnc2)cs1`, 47.4%.
For `O=C(N/N=C/c1ccsc1)c1cc(O)cc(O)c1`, the inhibition was 3.66%.
The result for `O=C(CCN1CCc2ccccc2C(O)(c2ccccc2)C1)c1ccc2c(c1)OCCO2` (configuration not stated) reads -26.4%; that for `CCNC(=O)NNC(=O)C1CC(c2cccs2)=NO1` (configuration not stated), -11.1%; that for `CN1CCNC(=O)C1CC(=O)N1CC=C(c2ccc(F)cc2)CC1` (configuration not stated), 4.55%.
Turning to `O=C(c1ccc(S(=O)(=O)c2ccccc2)cc1)N1CCCCCC1`, the inhibition is -8.79%.
Consider `COc1cccc(-c2nnc(SCCOc3ccc4c(C)cc(=O)oc4c3)o2)c1`, for which the inhibition is -18.6%.
The value for `Cc1ccc(C23CC4CC(CC(C(=O)NCC(=O)O)(C4)C2)C3)cc1` was -30.4%; that for `CC(OC(=O)CCc1nc(=O)c2ccccc2n1C)C(=O)NCc1ccc2c(c1)OCO2` (configuration not stated) was -15.7%; that for `Cc1cccc(NC(=O)/C=C/c2ccc3c(c2)OCO3)n1` was 82.7% (active).
With `O=C(NC(=S)N1CCc2ccccc21)c1ccco1`, the inhibition is 7.02%.
The value for `CCN(CC)CCCNC(=O)COc1ccc2oc3c(c2c1)CCCC3` was -9.52%; that for `O=C(COC(=O)c1ccccn1)NNC(=O)c1ccc([N+](=O)[O-])cc1` was -1.82%.
For the compound `Cc1c(C(=O)NNC(=O)c2ccncc2)oc2ccccc12`, the inhibition is -3.56%.
The result for `COc1cccc(/C=C/c2ccc3ccccc3n2)c1OC(C)=O` reads 14.1%; that for `COc1ccc(/C=C2/SC(=O)N(CCCCCC(=O)Nc3ccccc3C(=O)O)C2=S)cc1`, 63.7% (active); that for `Cc1nn(CC(=O)Nc2ccc(F)cc2)c(=O)c2ccccc12`, -16.4%.
As to `O=C(N/N=C/c1ccc([N+](=O)[O-])cc1)C(=O)N1CCCC1`, the inhibition was -54.5%.
The value for `CCOc1ncccc1C(=O)N(C)CC(=O)Nc1ccc(F)cc1` was -13.5%; that for `COc1ccc(C(=O)COC(=O)c2ccc([N+](=O)[O-])s2)cc1OC` was 38.4%; that for `Cn1nnnc1SCC(=O)Nc1cccc(S(=O)(=O)N2CCCCC2)c1` was -12.9%.
The result for `Cc1[nH]n(-c2ccc([N+](=O)[O-])cc2)c(=O)c1C=NCCN1CCN(C(=O)c2ccccc2F)CC1` reads 87% (active); that for `COc1ccc(C(CC(=O)c2ccccc2)S(=O)(=O)c2ccccc2)cc1` (configuration not stated), 59.1% (active); that for `Cc1ccc(C(=O)CNc2ccc(F)cc2)cc1`, 6.04%.
The value for `Cn1cc[n+](C)c1COc1ccc(C=O)cc1` was -1.65%; that for `CCOC(=O)c1cnc2[nH]c3ccccc3n2c1=O` was 83% (active); that for `CC(NC(=O)C1CCC(CNc2c(N3CCOCC3)c(=O)c2=O)CC1)c1ccccc1` (configuration not stated) was -0.949%.
As to `O=C(Nc1c2c(nn1-c1cccc(Cl)c1)CS(=O)(=O)C2)c1cccs1`, the inhibition was -6.08%.
On to `O=C(CC1C(=O)NCCN1Cc1ccc(-c2ccccc2)cc1)NCc1ccncc1` (configuration not stated), for which the inhibition was -5.88%.
With `O=C(NC1CC1)C1CCCN(C(=O)NC2CCCCC2)C1` (configuration not stated), the inhibition is -5.19%.
The value for `CC(NC(=O)COC(=O)c1ccc2ccccc2n1)c1ccccc1` (configuration not stated) was -2.28%; that for `O=C(Nc1ccccc1C(=O)O)c1cc(S(=O)(=O)N2CCCCC2)cs1` was 15.3%; that for `COc1ccc(C(=O)O/N=C(\N)c2ccccn2)cc1[N+](=O)[O-]` was 13%.
`COC(=O)CCSc1nccn1Cc1ccccc1`: the inhibition was -11%.
Regarding `O=S(=O)(Nc1ccc2nc(N3CCOCC3)sc2c1)c1ccccc1`, the inhibition was -2.51%.
The value for `CCOc1ccccc1NC(=O)Cn1nnc(C(=O)NCc2cccs2)c1N` was 10.8%; that for `O=c1oc2cc(O)ccc2cc1-c1ccc(F)cc1` was 98% (active).
The result for `Cc1ccc(NC(=O)c2ccn(C(=O)Nc3ccccc3)n2)c(C)c1` reads 8.66%; that for `Oc1ccc(CNc2ccccc2O)cc1`, 17.3%.
As for `COCCN(CCOC)c1nc(N)c2c(N)nc3c(c2c1C#N)CC(=O)N3Cc1ccc(Cl)cc1`, the inhibition is 81.3% (active).
Turning to `Cc1ccc(NS(=O)(=O)c2c(C)[nH]c(C)c2C(=O)N2CCCCC2)c(C)c1`, the inhibition is -8.53%.
The result for `Cc1cccc(C(=O)OCC(=O)NCC(C)C)c1O` reads 9.44%; that for `COc1ccc(Cl)cc1NS(=O)(=O)c1cccc(C(=O)NC2CCC(O)CC2)c1` (configuration not stated), 3.9%; that for `COc1ccc(C2=Nc3cc(C)ccc3OC2)cc1`, 81.7% (active).
Consider `COc1ccc2oc(C(=O)NCc3ccco3)c(C)c2c1`, for which the inhibition is -9.13%.
The value for `COc1ccc(-n2nnnc2CNC(=O)c2ccc3ccccc3c2)cc1` was -6.42%; that for `S=c1[nH]c(-c2cccs2)cn1-c1ccccc1` was -4.29%.
Take `C=CCOc1ccc(/C=C2\SC(=S)N(CCC(=O)O)C2=O)cc1`: the inhibition was 100% (active).
The result for `O=C(OCc1ccc(-c2ccccc2)cc1)c1cccc(O)c1` reads 2.41%.
`O=C(N/N=C/c1ccc(Cl)c(Cl)c1)c1ccc2nc[nH]c2c1`: the inhibition was -7.64%.
The value for `O=C(Nc1ccc(NC(=O)c2ccc3c(c2)OCO3)cc1)c1cccc(Cl)c1` was -11.5%; that for `CCOCCN(C=O)c1cccc(OC)c1` was -10.1%.
With `COc1ccc(S(=O)(=O)N2CCOC23CCN(S(=O)(=O)c2ccc([N+](=O)[O-])cc2)CC3)cc1`, the inhibition is -0.227%.
The value for `Cc1nn2c(NCCN(C)C)c3c(nc2c1-c1ccccc1)CCC3` was -33.9%; that for `CCc1noc(C)c1C(=O)Nc1nc2ccc(OC)cc2s1` was 59.6% (active).
`C=C1c2c(Cl)ccc(O)c2C(O)=C2C(=O)[C@]3(O)C(O)=C(C(N)=O)C(=O)[C@@H](N(C)C)[C@@H]3[C@@H](O)C12` (some centres not stated): the inhibition is 1.61%.
The result for `O=C(c1ccc(F)cc1)c1cn(Cc2ccc(F)cc2)c2cc3c(cc2c1=O)OCCO3` reads -4.67%.
The result for `c1ccc(C2CCC(N3CCC(N4CCCCC4)CC3)CC2)cc1` (configuration not stated) reads -12.6%; that for `COc1ccc([N+](=O)[O-])cc1NC(=O)CCc1ccccc1`, -1.66%; that for `COc1cc(SC)ccc1C(=O)NNC(=O)C1COc2ccccc2O1` (configuration not stated), -13.5%.
For the compound `Cn1ncc2c(NNC(=O)Cc3cccc4ccccc34)ncnc21`, the inhibition is -8.95%.
The result for `CSc1cccc(NC(=O)CSc2ccccc2)c1` reads -11%.
For the compound `COC(CNC(=O)Cn1ncc2ccsc2c1=O)OC`, the inhibition is -0.866%.
The result for `O=C1COc2ccc(S(=O)(=O)Nc3ccc(OC(F)(F)F)cc3)cc2N1` reads -6.08%; that for `Cc1ccc(C(=O)O/N=C(\N)c2ccccn2)cc1Cl`, 94.1% (active).
Take `Cc1cc2nc(SCCN3CCOCC3)[nH]c2cc1C`: the inhibition is 1.61%.
Turning to `COc1ccc(C(=O)Nc2ccccc2C(=O)N/N=C/c2ccc(O)c(OC)c2)cc1`, the inhibition was 98.7% (active).
The result for `O=C(NCc1ccncc1)C1CCN(C(=O)c2cccc(Cl)c2)CC1` reads -3.02%; that for `CC(=O)O[C@H]1c2ccccc2-c2ccccc2[C@@H]1OC(C)=O`, 8.21%.
For the compound `Cc1ccc(-n2ncc3c(Nc4cccc(C(=O)O)c4)ncnc32)cc1`, the inhibition was 97.4% (active).
The result for `COC(=O)c1ccccc1NC(=O)C1(S(=O)(=O)c2ccc(Cl)cc2)CC1` reads 16.9%; that for `COc1ccccc1C(=O)NNC(=O)c1ccc(NC(=O)c2ccccc2)cc1`, 5.14%; that for `Cc1ccccc1CSc1nnc(-c2ccccn2)n1N`, 7.46%.
The value for `Cc1nc2ccc(C(=O)N/N=C/c3ccc(O)cc3)cc2[nH]1` was -6.89%; that for `COc1cc(SC)ccc1C(=O)N(Cc1ccccc1)c1ccccc1` was -10.9%.
The result for `Cc1cccc(NC(=O)c2ccc3ccccc3n2)n1` reads 77.2% (active); that for `CC(OC(=O)c1cc2ccccc2[nH]1)C(=O)N(C)c1ccccc1` (configuration not stated), -10.7%.
With `COc1ccc2c(c1OC)C(=O)OC2Nc1nc(-c2ccccc2)cs1` (configuration not stated), the inhibition was -5.84%.

Broadly, the inhibition is the change of the read-out against control, counted positive when it falls.
